Measurements reported in PubChem BioAssay (NCI).
About 83,000 compounds went through this panel and 20% of them were active in at least one assay; those are over-represented in the sample as a whole.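 Each cell line was grown in a 96-well plate and treated with one concentration of compound for 48 hours. Values below 10 were considered active.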 Active and inactive are the calls of the source.

tested on: MDA-MB-468 breast; test: NCI-60 one-dose screen, 48 h (100 = growth as untreated, 0 = no growth, -100 = all killed); settings: 10 µM unless noted

Q: Which growth does the source give for `CCN1C(=O)N(CC)C2C1NN=c1s/c(=C3\C(=O)N(C)c4ccccc43)c(=O)n12` (stereo not given) here?
A: 13.4% (inactive)

Q: How did the growth turn out when `Cn1ccc(=O)c(C(=O)Nc2nsc3ccc([N+](=O)[O-])cc23)c1` was run?
A: 87.1% (inactive)

Q: `CCn1c(SCC(=O)Nc2cccc(C(=O)/C=C/c3ccc(Br)cc3)c2)nc2ccccc2c1=O` was tested. Which growth did it give?
A: 86.6% (inactive)

Q: With `COc1ccc(-c2nnc(SCC(=O)Nc3ccc(C(=O)/C=C/c4cc(OC)c(OC)c(OC)c4)cc3)n2-c2ccccc2)cc1OC` as the compound, how does the growth read?
A: -14.2% [100 µM] (active)

Q: `CC(C)(C)[C@H](OCc1cn([C@H]2C[C@@H](O)[C@@H](CO)O2)c(=O)[nH]c1=O)c1ccc(C#Cc2ccccc2)cc1[N+](=O)[O-]` was tested. Which growth did it give?
A: 68.2% (inactive)

Q: For `CCN1C(=O)/C(=c2\sc3n(c2=O)NC2C(N=3)N(CC)C(=O)N2CC)c2ccccc21` (stereo not given), which growth is on record?
A: 27% (inactive)

Q: `C=C(C)[C@@H]1CC[C@]2(C(=O)NS(=O)(=O)c3ccccc3)CC[C@]3(C)[C@H](CC[C@@H]4[C@@]5(C)CC[C@H](OC(=O)NS(=O)(=O)c6ccccc6)C(C)(C)[C@@H]5CC[C@]43C)[C@@H]12` was tested. Which growth did it give?
A: 25.8% (inactive)

Q: `CN(C)c1ccc(/C=N/Nc2nc(N/N=C/c3ccc(N(C)C)cc3)nc(N3CCCCC3)n2)cc1` was tested. Which growth did it give?
A: 36.3% (inactive)

Q: `CN(C)CCCNc1nc(-c2cccc(C(Cl)(Cl)Cl)c2)nc(C(Cl)(Cl)Cl)n1` was tested. Which growth did it give?
A: 114% (inactive)

Q: `Cc1cc(O)c(C2=NN(c3ccc(S(N)(=O)=O)cc3)C(c3ccc(Cl)cc3)C2)c(C)c1Cl` (stereo not given) was tested. Which growth did it give?
A: 43.7% (inactive)

Q: `CCCCNC(=O)Oc1ccc(/C(=C(\C)c2ccc(Cl)cc2)c2ccc(OCCN(CC)CC)cc2)cc1` was tested. Which growth did it give?
A: 71.8% (inactive)

Q: Which growth does the source give for `COc1ccccc1-n1cc(C#N)c(N)c1C(=O)c1ccc(C)cc1` here?
A: 46.2% (inactive)

Q: `Cc1nn(-c2ccc(Cl)cc2)c(=O)n1CCOc1ccccc1Cl` was tested. Which growth did it give?
A: 105% (inactive)

Q: `CCOC(=O)c1sc(NCC(=O)Nc2cccc([N+](=O)[O-])c2)c(C(=O)OCC)c1C` was tested. Which growth did it give?
A: -47.4% (active)

Q: Which growth does the source give for `COc1cc2oc(-c3cccc(C(=O)Nc4ccc(C)cc4)c3)cc(=O)c2c(OC)c1OC` here?
A: 54.5% (inactive)

Q: `O=C(c1ccc(O)cc1)C1[C@H](c2ccc(Cl)cc2)[C@@H](c2ccccc2)NC12C(=O)Nc1ccc(Cl)cc12` (stereo not given in full) was tested. Which growth did it give?
A: 39.4% (inactive)

Q: For `COc1cc(C2Cc3ncccc3-c3[nH]c(=O)c4cccnc4c32)cc(OC)c1OC` (stereo not given), which growth is on record?
A: 22.8% (inactive)

Q: How did the growth turn out when `O=[N+]([O-])c1cc2c(cc1Br)C1C(C3C2C(Cl)(Cl)C(Cl)=C(Cl)C3(Cl)Cl)C(Cl)(Cl)C(Cl)=C(Cl)C1(Cl)Cl` (stereo not given) was run?
A: 95.7% (inactive)

Q: `COc1cc(C2C(C(=O)c3cccs3)=C(O)C(=O)N2CCN2CCOCC2)cc(OC)c1OC` (stereo not given) was tested. Which growth did it give?
A: 101% (inactive)

Q: For `CC1(C)[C@@H](O[C@@H]2OC[C@@H](O[C@@H]3O[C@H](CO)[C@@H](O)[C@H](O)[C@H]3O[C@@H]3OC[C@@H](O)[C@H](O)[C@H]3O)[C@H](O)[C@H]2O[C@@H]2O[C@H](CO)[C@@H](O)[C@H](O)[C@H]2O)CC[C@]2(C)[C@H]3CC[C@]45OC[C@@]6(CC[C@](C)(C=O)C[C@H]64)[C@H](O)C[C@@]5(C)[C@]3(C)CC[C@@H]12`, which growth is on record?
A: -71.2% (active)

Q: Which growth does the source give for `COC(=O)C(N)CC(C)C` (stereo not given) here?
A: 98% (inactive)

Q: With `CN1CCN(Cc2ccc(NC(=O)c3cncc(C#Cc4cnc(N)nc4)c3)cc2C(F)(F)F)CC1` as the compound, how does the growth read?
A: 36% (inactive)

Q: Which growth does the source give for `Nc1ccc(/C=N/Nc2ccnc3c(O)cccc23)c2cccnc12` here?
A: 73.6% (inactive)

Q: How did the growth turn out when `CC1(C)CC[C@]2(C(=O)O)CC[C@]3(C)C(=CC[C@@H]4[C@@]5(C)C/C(=C/c6cccnc6)[C@H](O)C(C)(C)[C@@H]5CC[C@]43C)[C@@H]2C1` was run?
A: 4.01% [100 µM] (active)

Q: How did the growth turn out when `CCN(CC)CCCNc1c2ccc(Cl)cc2nc2ccc(OC)cc12` was run?
A: -34.6% (active)

Q: For `COc1ccc(-c2nc3ccccn3c2-c2nnc(-c3cc(OC)c(OC)c(OC)c3)o2)cc1`, which growth is on record?
A: 44.3% (inactive)

Q: `O=C(/C=C/c1c(Cl)nc2sccn12)c1ccc(F)c(F)c1` was tested. Which growth did it give?
A: 35.4% (inactive)

Q: For `Nc1ccc2[nH]c(-c3ccccc3)cc(=O)c2c1`, which growth is on record?
A: 51% (inactive)

Q: Which growth does the source give for `COc1ccc(-c2ccc(C)n2-c2ccc(-c3nc4cc(Cl)ccc4s3)cc2)cc1` here?
A: -30.7% (active)

Q: Which growth does the source give for `CCCCc1ccc(C(N)=O)nc1` here?
A: 85% (inactive)

Q: With `COc1ccc2nc3ccccc3c(NCc3ccccc3)c2c1` as the compound, how does the growth read?
A: -9.89% (active)

Q: Which growth does the source give for `NC(=O)C1CCCN(Cc2c[nH]c3ccccc23)C1` (stereo not given) here?
A: 97.7% (inactive)

Q: `CCCCC(CCc1ccc([N+](=O)[O-])cc1)(C(C)=O)C(=O)OCC` (stereo not given) was tested. Which growth did it give?
A: 83.8% (inactive)

Q: Which growth does the source give for `O=S(=O)(NCCNc1cc(-c2c(-c3cccc(O)c3)nc3sccn23)ccn1)c1ccc(Cl)cc1` here?
A: 51.5% (inactive)

Q: With `Fc1ccc2c(c1)c(-c1nc(-c3c[nH]c4ncccc34)cs1)cn2CCCN1CCOCC1` as the compound, how does the growth read?
A: 18.3% (inactive)

Q: With `COc1ccc(-c2nc(SCC(=O)Nc3ccc(C(C)=O)cc3)[nH]c(=O)c2C#N)cc1` as the compound, how does the growth read?
A: 105% (inactive)

Q: With `CCCCN1CCN(c2ccc3nc(-c4ccc5nc(-c6ccc(OCC)cc6)[nH]c5c4)[nH]c3c2)CC1` as the compound, how does the growth read?
A: 67.3% (inactive)

Q: With `CCC1=C[C@@H]2CN(C1)Cc1c([nH]c3ccccc13)[C@@](C(=O)OC)(c1cc3c(cc1OC)N(C=O)[C@H]1[C@@](O)(C(=O)OC)[C@H](OC(C)=O)[C@]4(CC)[C@@H]5C[C@@H]5CN5CC[C@]31[C@@H]54)C2` as the compound, how does the growth read?
A: 25.2% (inactive)

Q: `CCOC(=O)c1nnn(C(Cc2ccccc2Cl)C(=O)OCC)c1C` (stereo not given) was tested. Which growth did it give?
A: 110% (inactive)

Q: With `COc1ccc(OC)c(/C=C2\COc3ccc(O)cc3C2=O)c1` as the compound, how does the growth read?
A: 82.7% (inactive)
